An excerpt weighted towards active compounds, which were near 2% of everything screened.
NPSR antag – qHTS Assay for Antagonists of the Neuropeptide S Receptor: cAMP Signal Transduction. hit rate 1% among 220,000. Potency, µM (top dose mostly 38.3 µM), actives largely listed as inhibitors. CHO-NPSR cells, cAMP TR-FRET, antagonist mode; also: nearly all actives have a fitted effect of over 50% in size
Target sequence (Q6W5P4 whole entry, looked up): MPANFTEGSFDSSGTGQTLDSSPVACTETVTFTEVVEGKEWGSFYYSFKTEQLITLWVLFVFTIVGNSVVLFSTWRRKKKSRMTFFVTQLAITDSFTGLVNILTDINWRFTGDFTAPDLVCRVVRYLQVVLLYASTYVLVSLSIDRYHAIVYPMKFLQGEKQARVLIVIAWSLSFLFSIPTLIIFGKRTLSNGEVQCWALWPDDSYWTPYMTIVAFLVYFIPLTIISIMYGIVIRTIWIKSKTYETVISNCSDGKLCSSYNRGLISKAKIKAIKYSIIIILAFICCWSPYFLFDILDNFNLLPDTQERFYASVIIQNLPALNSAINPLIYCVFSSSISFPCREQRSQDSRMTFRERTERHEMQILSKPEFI
IL2 activator – qHTS of IL-2 Activators | hit rate 0.065% among 360,000 | activation, % (series mostly up to about 46 µM) | IL-2 activation reporter assay, cell-based qHTS; stimulated with anti-CD3/CD4/CD28 beads; in transgenic mouse T cells; in the data active = activation above about 50%; inconclusive = mostly about 30% to 49%
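EGFP and DsRed fluorescence is measured by plate cytometry in unstimulated transgenic mouse T cells exposed to compound for 60 minutes, then stimulated 18 hours at 37 degrees C with anti-CD3/anti-CD4 beads plus anti-CD28.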
PKM2 activator – qHTS Assay for Activators of Human Muscle isoform 2 Pyruvate Kinase; Pyruvate kinase PKM (Homo sapiens), P14618; purified PKM2, Kinase-Glo ATP luminescence, activation; response scale: 0% is enzyme alone, no compound; Potency, µM (series often up to 57.5 µM), hits mostly activators; hit rate 0.34% among 260,000; AID 1631, 2009; also: nearly all actives have a fitted effect of over 55% in size
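hPK-M2, >95% pure; 0.1 mM ADP / 0.5 mM PEP final; imidazole pH7.2 buffer w/ 7 mM MgCl2, 50 mM KCl; 1 h RT; Kinase-Glo lum. Intermediate enzyme activity for dual inhibitor/activator qHTS.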
ClpP mod – qHTS Assay for Activators of ClpP. Potency, µM (titrated, usually from 57.5 µM). purified B. subtilis ClpP, FRET peptide cleavage, 20 min. hit rate 1.9% among 340,000. ATP-dependent Clp protease proteolytic subunit (Bacillus subtilis (strain 168)), P80244; active = well fitted falling curve with a large enough effect; inconclusive = small, poorly fitted or top-dose-only effect; inactive = no such curve, though single readings can be large or run the other way; also: the source files actives as falling curves though it sought activators and does not explain the sign; nearly all actives have a fitted effect of over 65% in size
Target sequence (P80244 whole entry, looked up): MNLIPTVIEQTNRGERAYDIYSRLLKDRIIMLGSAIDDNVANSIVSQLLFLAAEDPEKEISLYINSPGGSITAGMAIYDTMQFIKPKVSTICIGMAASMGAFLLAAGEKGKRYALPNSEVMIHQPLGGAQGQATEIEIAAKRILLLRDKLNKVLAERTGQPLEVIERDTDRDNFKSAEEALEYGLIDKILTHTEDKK
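ClpP 10 microg/mL final, pH 8 Tris/KCl buffer with BSA, glycerol, Tween-20; compound pinned in; FRET-FV substrate; RT 20 min; Ex320/Em430; ΔFRET vs ADEP 5.8 microM, DMSO, no enzyme.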
Each line names hits and unclear results; the compound was inactive in the other large screens. Unless noted, calls follow the shape of the dose curve; as a rule, active = well fitted curve in the direction sought with a large enough effect; inconclusive = small, poorly fitted or top-dose-only effect, or another doubt; inactive = no such curve, though single readings can be large; an effect the other way counts as inactive or inconclusive.

CCCCC(=O)Nc1nc(-c2ccc(S(=O)(=O)N3CCOCC3)cc2)cs1	ClpP mod 28µM (no result: NPSR antag)
COc1ccc(C(=O)NC(C)CCc2ccccc2)cc1 (stereo unspecified)	none (no result: NPSR antag)
Cc1cc(C)n(-c2nc(NCC(C)O)c3c4c(sc3n2)COC(C)(C)C4)n1 (stereo unspecified)	ClpP mod 28.2µM
Cc1ccc(C)c(OC2=NS(=O)(=O)c3ccccc32)c1	none (no result: ClpP mod)
c1ccc2c(c1)c1c(c3ccccc32)CN2CCCC2C1 (stereo unspecified)	ClpP mod 20µM (no result: NPSR antag, PKM2 activator)
CCOc1ccc2oc(-c3ccccc3)c(C(=O)N3CCN(C)CC3)c2c1	ClpP mod 11µM
CC(C)N1CCN(c2ccncc2S(=O)(=O)N2CCOCC2)CC1	none
Cc1cc(NCCN2CCOCC2)n2c(nc3ccccc32)c1C#N	ClpP mod 3.5µM
COc1ccc(-c2cc(C(F)(F)F)nc(NCCc3ccccc3)n2)cc1OC	none (no result: NPSR antag, IL2 activator, PKM2 activator)
O=C(NCc1cccs1)Nc1ccc(Cl)cc1	ClpP mod 20µM
CCc1nc(NCCC(C)C)c(C#N)c2c1CCCC2	ClpP mod 15.8µM
CCC(C)Sc1nc2ccccc2c(=O)[nH]1 (stereo unspecified)	ClpP mod 25µM
Cc1ccc(Nc2c(-c3ccc(C)o3)nc3cnccn23)cc1	PKM2 activator 11µM
O=C1c2cccc3c([N+](=O)[O-])ccc(c23)C(=O)N1c1ccc(Cl)cn1	NPSR antag 5µM
COc1ccc2cc(C(=O)NCc3ccco3)c(=Nc3ccc(C(=O)O)cc3)oc2c1	NPSR antag inconclusive, ClpP mod 20µM
CCOCCCNC(=O)C1CCN(C(=O)Nc2ccc(C)cc2)CC1	none
O=C(CSc1nnc(COc2ccccc2)o1)Nc1cc(C(F)(F)F)ccc1Cl	none (no result: NPSR antag, IL2 activator, PKM2 activator)
COc1ccc2[nH]c3c(NCCN(C(C)C)C(C)C)ncnc3c2c1	ClpP mod 18µM
Oc1ccc(Nc2nc(-c3ccccc3)nc3ccccc23)cc1	none (no result: NPSR antag, PKM2 activator)
N#Cc1c(SCC(=O)O)nc(-c2ccccc2)c2c1CCCC2	none
Cc1ccc(S(=O)(=O)c2c(N)n(/N=C/c3ccco3)c3nc4ccccc4nc23)cc1C	NPSR antag inconclusive, PKM2 activator inconclusive, ClpP mod 14µM
Cc1ccccc1NC(=O)COc1coc(CN2CCN(Cc3ccccc3)CC2)cc1=O	none (no result: NPSR antag, PKM2 activator)
COc1ccc(-c2csc(-n3cccn3)n2)cc1	none (no result: NPSR antag, PKM2 activator)
N#Cc1nc(-c2ccco2)oc1NCc1cccnc1	none
CCCCCOC(=O)c1[nH]c2c(c1C)C(=O)CC(c1ccco1)C2 (stereo unspecified)	PKM2 activator 15.8µM
CC(=O)Oc1ccc(C(=O)[C@H]2[C@H]3C(=O)N(c4ccc5ccccc5c4)C(=O)[C@H]3[C@@H]3C=CC=NN32)cc1	none
O=C(Nc1ccc(/C=C/c2nc3ccccc3o2)cc1)c1c(F)cccc1F	ClpP mod inconclusive
Cc1ccn2c(Nc3ccccc3)c(-c3c[nH]c4ccccc34)nc2c1	none (no result: NPSR antag, IL2 activator, PKM2 activator)
Nc1ccccc1Nc1cc(-c2ccccc2)nn1-c1cccc(Cl)c1	none
Cc1ccc(Cl)cc1NC(=O)c1cc(S(=O)(=O)N2CCCCCC2)cn1C	none (no result: NPSR antag, IL2 activator, PKM2 activator)
O=C(Nc1ccc(OCC(F)(F)C(F)F)c(C(F)(F)F)c1)c1ccccc1	none (no result: NPSR antag, PKM2 activator)
O=c1/c(=C/c2ccco2)sc2n1CN(c1cccc(Br)c1)CN=2	NPSR antag inconclusive
Cc1cc(-c2ccc(C)c(S(=O)(=O)Nc3ccccn3)c2)on1	ClpP mod 28µM (no result: NPSR antag, IL2 activator, PKM2 activator)
Cc1ccc2cc(CN(CCCN3CCOCC3)C(=O)NC3CCCCC3)c(=O)[nH]c2c1C	NPSR antag inconclusive, ClpP mod 28µM
COc1cccc(-c2cc(C(F)(F)F)nc(NCc3ccc(F)cc3)n2)c1	ClpP mod 28µM (no result: NPSR antag, IL2 activator, PKM2 activator)
CCOc1ccc(-c2nc(-c3ccc(OC)cc3)no2)cc1OCC	ClpP mod 31.6µM
CCOC(=O)c1ccc(-c2cccc(-c3cc(=O)oc4cc(OC)cc(OC)c34)c2)cc1	ClpP mod 20µM (no result: NPSR antag, PKM2 activator)
CCn1cnc2cc(NCc3cccc(OC)c3O)ccc21	ClpP mod 31.6µM
CCOc1ccc(-n2c(C)nc3cc(C(=O)NCCCN4CCOCC4)ccc32)cc1	ClpP mod 31.6µM
O=C(c1ccc(F)cc1)N1CCOCC1	none
Cc1cc(N2CCN(c3ccc(F)cc3)CC2)n2cnnc2n1	none (no result: NPSR antag, IL2 activator, PKM2 activator)
O=C(c1cccc(F)c1)N1CCCN(C(=O)c2cccc(F)c2)CC1	none
CC(C)(C)c1cc(C(=O)O)c(CN2CCCCC2)o1	none
Cc1c(Br)c(C(F)(F)F)nn1CC(=O)NCc1ccco1	none (no result: ClpP mod)
CCc1c(C)nc2cc(-c3ccc(OC)cc3)[nH]n2c1=O	ClpP mod 31.6µM
O=C(c1ccccc1)c1sc(N2CCCCCC2)nc1-c1ccccc1	NPSR antag inconclusive
Cc1ccc2nc(NC(=O)CSc3ncc(C(=O)Nc4ccc(F)cc4)c(=O)n3C)sc2c1	none (no result: NPSR antag, IL2 activator, PKM2 activator)
O=C(O)CCn1cc(/C=C2/NC(=S)N(c3ccccc3)C2=O)c(-c2ccccc2)n1	ClpP mod 13µM
COc1ccc(-c2noc(-c3ccc(Cl)cc3[N+](=O)[O-])n2)cc1OC	ClpP mod 28µM
COc1cc2c(=O)n(Cc3ccccc3)c(=O)n(CC(=O)NCCc3ccccc3)c2cc1OC	ClpP mod 28µM
Cc1cc(C)n(-c2nc(NCCCO)c3c4c(sc3n2)CCCC4)n1	ClpP mod 17.8µM
Fc1ccccc1N1CCN(Cc2nnc(-c3ccc4c(c3)OCO4)o2)CC1	ClpP mod 35µM (no result: NPSR antag, IL2 activator, PKM2 activator)
NS(=O)(=O)c1ccc(CCNc2nc3c(-c4cccc(F)c4)nnn3c3ccccc23)cc1	ClpP mod 22.4µM
CCCc1ccc(C(O)c2ncc(-c3cccc(C)c3)[nH]2)cc1 (stereo unspecified)	none (no result: NPSR antag, PKM2 activator)
CCOC(=O)c1cccc(NC(=O)[C@@H](c2ccccc2)N2Cc3ccccc3C2=O)c1	none (no result: NPSR antag, IL2 activator, PKM2 activator)
Cc1ccccc1NC(=S)NNC(=O)c1cccnc1	none
CCOC(=O)c1c(-c2ccccc2)csc1NC(=O)/C(C#N)=C/c1ccc(O)c(OC)c1	IL2 activator 58, ClpP mod 28µM
CC(C)OCCCNc1ncnc2c1[nH]c1ccccc12	ClpP mod 18µM
Cc1c(NC(=O)COC(=O)c2ccc(F)c(S(=O)(=O)N3CCOCC3)c2)c(=O)n(-c2ccccc2)n1C	none (no result: ClpP mod)
Clc1ccccc1CSc1cc2c(nn1)-c1ccccc1CC2	none

Screening results as filed in PubChem.
